Data on 40 molecules can be found in PubChem BioAssay (EPA / NIEHS).

Inconclusive results are not listed. Calls of active or inactive are those of the source. Rule for the calls: active = hit-call score of the fitted dose curve at least 0.9, where 1 is the maximum; inconclusive = response in the unintended direction; inactive = score below 0.9.

Chain of Cellular tumor antigen p53 (Homo sapiens) (P04637 whole entry, looked up): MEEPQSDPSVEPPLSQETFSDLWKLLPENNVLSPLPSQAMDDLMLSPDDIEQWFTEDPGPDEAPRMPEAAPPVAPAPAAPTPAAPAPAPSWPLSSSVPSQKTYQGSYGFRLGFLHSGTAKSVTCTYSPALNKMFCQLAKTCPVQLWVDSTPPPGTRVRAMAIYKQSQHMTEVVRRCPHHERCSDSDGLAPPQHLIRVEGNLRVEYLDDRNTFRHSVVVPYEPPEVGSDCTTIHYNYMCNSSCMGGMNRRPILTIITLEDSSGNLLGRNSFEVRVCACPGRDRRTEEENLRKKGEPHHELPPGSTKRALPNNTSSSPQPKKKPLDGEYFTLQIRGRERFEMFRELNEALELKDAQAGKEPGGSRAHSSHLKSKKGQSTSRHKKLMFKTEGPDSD

The target in the first test is Cellular tumor antigen p53 (Homo sapiens) (UniProt P04637). Kind of test: TOX21_p53_BLA_p2_ratio: Tox21 HCT-116 p53 Agonism Beta-lactamase Assay, Ratio, Phase 2 (AID 2283592). In short, it runs like this:
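Gain-of-signal p53 agonism was scored from the beta-lactamase FRET ratio (460/530 nm, 405 nm excitation) in HCT116 cells treated 16 h at 37C, 5% CO2, with DMSO serving as negative control and baseline.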
In the case of `CON=C(C(=O)N[C@@H]1C(=O)N2C(C(=O)O)=C(COC(N)=O)CS[C@H]12)c1ccco1`, the result was inactive.
By AC50 is commonly meant the concentration at which the activity in the assay is half-maximal. Take `C[C@H]1O[C@@H](n2cc(F)c(=O)[nH]c2=O)[C@H](O)[C@@H]1O`: the AC50 was 23 µM (active).
Regarding `O=C(O)c1cc(=O)c2c3nc4ccccc4oc-3cc(=O)c2[nH]1`, the outcome was inactive.
As to `CO[C@@]12[C@H](COC(N)=O)C3=C(C(=O)C(C)=C(N)C3=O)N1C[C@@H]1N[C@@H]12`, the AC50 is 7.59 µM (active).
`CCN(CC)CCOc1ccc(-c2nc3cc(Cl)ccc3s2)cc1`: the outcome was inactive.
Turning to `Cc1c(Cl)cccc1Nc1ccccc1C(=O)O`, the concentration at half-maximal activity (AC50) is 19.4 µM (active).
`CO[C@H]1/C=C/O[C@@]2(C)Oc3c(C)c(O)c4c(O)c(cc(O)c4c3C2=O)NC(=O)/C(C)=C\C=C\[C@H](C)[C@H](O)[C@@H](C)[C@@H](O)[C@@H](C)[C@H](OC(C)=O)[C@@H]1C`: the outcome was inactive.
The same measure, in the same setting: for `COc1ccccc1N1CCN(CC(O)COc2cccc3ccccc23)CC1` (stereo not given) the value was “inactive”; for `CN(C)c1nc(N(C)C)nc(N(C)C)n1`, “inactive”.
Regarding `NC(=O)c1ccccc1C(N)=O`, the AC50 is 72.7 µM (active).
On to `OC[C@@H](O)[C@@H](O[C@@H]1O[C@H](CO)[C@H](O)[C@H](O)[C@H]1O)[C@H](O)[C@@H](O)CO`, for which the outcome was inactive.
Same read-out and setting: under `NCCS` stands “inactive”.
For `CCCCCCCCCCCCCCC(=O)O`, the outcome was inactive.
The same measure, in the same setting: under `CCCCCCCCCCCCCCCCCC(=O)OC[C@@H](O)[C@H]1OC[C@H](O)[C@H]1O` stands “inactive”.
For the molecule `Cc1ccc2nc(N)[nH]c(=O)c2c1Sc1ccncc1`, the AC50 is 2.17 µM (active).
Take `COc1cccc2c1[C@@H]1CN(CCCCn3c(=O)[nH]c4c(sc5ncc(-c6ccccc6)nc54)c3=O)C[C@@H]1CO2`: the outcome was inactive.
Still for that read-out and setting: for `CCOC(=O)C=CC(=O)O` the value was “inactive”.
Turning to `O=C(Nc1ccc(Br)cc1)c1cc(Br)c(Br)s1`, the result was inactive.
Consider `CCC(C)(C)c1ccc(CC(C)CN2C[C@@H](C)O[C@@H](C)C2)cc1` (stereo not given in full), for which the outcome was inactive.
On the same count and under the same terms, for `O=C(O)COC(=O)Cc1ccccc1Nc1c(Cl)cccc1Cl` the value was “inactive”; for `C=CC(=O)O`, “inactive”; for `CCC(C)n1ncn(-c2ccc(N3CCN(c4ccc(OC[C@H]5CO[C@](Cn6cncn6)(c6ccc(Cl)cc6Cl)O5)cc4)CC3)cc2)c1=O` (stereo not given in full), “inactive”.
Take `NCCCC[C@H](NC(=O)[C@@H]1CCCN1C(=O)[C@@H]1CSSC[C@H](N)C(=O)N[C@@H](Cc2ccc(O)cc2)C(=O)N[C@@H](Cc2ccccc2)C(=O)N[C@@H](CCC(N)=O)C(=O)N[C@@H](CC(N)=O)C(=O)N1)C(=O)NCC(N)=O`: the outcome was inactive.
Turning to `C=C1/C(=C\C=C2/CCC[C@]3(C)[C@@H]([C@H](C)CCCC(C)(C)O)CC[C@@H]23)C[C@@H](O)C[C@@H]1O`, the AC50 was 37.8 µM (active).
For the molecule `C=CCNC1=C2C[C@@H](C)C[C@H](OC)[C@H](O)[C@@H](C)/C=C(\C)[C@H](OC(N)=O)[C@@H](OC)/C=C\C=C(/C)C(=O)NC(=CC1=O)C2=O`, the AC50 is 0.189 µM (active).
On to `O[C@@H](CNC[C@H](O)[C@H]1CCc2cc(F)ccc2O1)[C@@H]1CCc2cc(F)ccc2O1`, for which the outcome was inactive.
Consider `O=C(O)c1ccc(Cl)c(Cl)c1`, for which the result was inactive.
Take `Cc1ccc(S(=O)(=O)NC(=O)NN2CC3CCCC3C2)cc1` (stereo not given): the result was inactive.
On the same count and under the same terms, for `Cn1cnc2c(F)c(Nc3ccc(Br)cc3Cl)c(C(=O)NOCCO)cc21` the value was “inactive”.
For the molecule `CC1=CC(C)(C)Nc2ccccc21`, the outcome was inactive.
For `COc1cccc2c1C(=O)c1c(O)c3c(c(O)c1C2=O)C[C@@](O)(C(=O)CO)C[C@@H]3O[C@H]1C[C@H](N)[C@H](O[C@@H]2CCCCO2)[C@H](C)O1`, the AC50 was 6.79 µM (active).
Take `CC(C)COC(=O)COc1cc(Cl)c(Cl)cc1Cl`: the result was inactive.
The same measure, in the same setting: under `CCCCNc1cc(C(=O)O)cc(S(N)(=O)=O)c1Oc1ccccc1` stands “inactive”; under `Oc1ccc(Cl)c2cccnc12`, “inactive”.
Turning to `Cc1cc(-c2ccc(N=Nc3cc(S(=O)(=O)O)c4ccccc4c3N)c(C)c2)ccc1N=Nc1cc(S(=O)(=O)O)c2ccccc2c1N`, the concentration at half-maximal activity (AC50) is 6.5 µM (active).
Regarding `CC1(C)C[C@@H]1C(=O)N/C(=C\CCCCSC[C@H](N)C(=O)O)C(=O)O`, the outcome was inactive.
Still for that read-out and setting: under `O[C@@H]([C@H](O)[C@H](O)CBr)[C@H](O)CBr` stands “inactive”.
The same measure, in the same setting: for `Cc1cc(O)c(C(C)C)cc1Cl` the value was “inactive”.
Regarding `Cc1cc(O)c2c(c1)O[C@@]1(C)CC[C@H]3C(C)(C)CCCC34CO[C@@H]2[C@H]41` (stereo not given in full), the AC50 was 44.2 µM (active).
In the case of `CN1[C@@H]2CC[C@H]1CC(OC(=O)C(O)c1ccccc1)C2` (stereo not given in full), the result was inactive.

Tested on in a further test: not listed separately
As to the kind of experiment: TOX21_p53_BLA_p3_viability: Viability Assessment in the Tox21 HCT-116 p53 Agonism Beta-lactamase Assay, Phase 3 (AID 2283593).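 Note: cells exposed to compound for 16 h before reading.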 Summed up: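 HCT-116 cells (4000/well) rested 5 h at 37C, then got DMSO compounds by pin tool (217-fold dilution) for 16 h at 37C, 5% CO2. After the bla read, CellTiter-Glo was added and luminescence read at 30 min, room temperature.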
Consider `CON=C(C(=O)N[C@@H]1C(=O)N2C(C(=O)O)=C(COC(N)=O)CS[C@H]12)c1ccco1`, for which the result was inactive.
For the molecule `C[C@H]1O[C@@H](n2cc(F)c(=O)[nH]c2=O)[C@H](O)[C@@H]1O`, the AC50 was 15.5 µM (active).
Take `O=C(O)c1cc(=O)c2c3nc4ccccc4oc-3cc(=O)c2[nH]1`: the molecule was classed as inactive.
With `CO[C@@]12[C@H](COC(N)=O)C3=C(C(=O)C(C)=C(N)C3=O)N1C[C@@H]1N[C@@H]12`, the AC50 is 29.5 µM (active).
Take `CCN(CC)CCOc1ccc(-c2nc3cc(Cl)ccc3s2)cc1`: the molecule was called inactive.
As to `Cc1c(Cl)cccc1Nc1ccccc1C(=O)O`, the AC50 was 23 µM (active).
Regarding `CO[C@H]1/C=C/O[C@@]2(C)Oc3c(C)c(O)c4c(O)c(cc(O)c4c3C2=O)NC(=O)/C(C)=C\C=C\[C@H](C)[C@H](O)[C@@H](C)[C@@H](O)[C@@H](C)[C@H](OC(C)=O)[C@@H]1C`, the molecule was called inactive.
The same measure, in the same setting: for `COc1ccccc1N1CCN(CC(O)COc2cccc3ccccc23)CC1` (stereo not given) the value was “inactive”.
Same read-out and setting: for `CN(C)c1nc(N(C)C)nc(N(C)C)n1` the value was “inactive”.
As to `NC(=O)c1ccccc1C(N)=O`, the molecule was called inactive.
As for `OC[C@@H](O)[C@@H](O[C@@H]1O[C@H](CO)[C@H](O)[C@H](O)[C@H]1O)[C@H](O)[C@@H](O)CO`, the outcome was inactive.
For `NCCS`, the molecule was classed as inactive.
In the case of `CCCCCCCCCCCCCCC(=O)O`, the outcome was inactive.
On to `CCCCCCCCCCCCCCCCCC(=O)OC[C@@H](O)[C@H]1OC[C@H](O)[C@H]1O`, for which the molecule was called inactive.
Consider `Cc1ccc2nc(N)[nH]c(=O)c2c1Sc1ccncc1`, for which the AC50 was 3.66 µM (active).
`COc1cccc2c1[C@@H]1CN(CCCCn3c(=O)[nH]c4c(sc5ncc(-c6ccccc6)nc54)c3=O)C[C@@H]1CO2`: the molecule was classed as inactive.
On to `CCOC(=O)C=CC(=O)O`, for which the call was inactive.
For the molecule `O=C(Nc1ccc(Br)cc1)c1cc(Br)c(Br)s1`, the AC50 is 32.2 µM (active).
Consider `CCC(C)(C)c1ccc(CC(C)CN2C[C@@H](C)O[C@@H](C)C2)cc1` (stereo not given in full), for which the result was inactive.
On the same count and under the same terms, under `O=C(O)COC(=O)Cc1ccccc1Nc1c(Cl)cccc1Cl` stands “inactive”; under `C=CC(=O)O`, “inactive”.
With `CCC(C)n1ncn(-c2ccc(N3CCN(c4ccc(OC[C@H]5CO[C@](Cn6cncn6)(c6ccc(Cl)cc6Cl)O5)cc4)CC3)cc2)c1=O` (stereo not given in full), the molecule was classed as inactive.
Same read-out and setting: for `NCCCC[C@H](NC(=O)[C@@H]1CCCN1C(=O)[C@@H]1CSSC[C@H](N)C(=O)N[C@@H](Cc2ccc(O)cc2)C(=O)N[C@@H](Cc2ccccc2)C(=O)N[C@@H](CCC(N)=O)C(=O)N[C@@H](CC(N)=O)C(=O)N1)C(=O)NCC(N)=O` the value was “inactive”.
Turning to `C=C1/C(=C\C=C2/CCC[C@]3(C)[C@@H]([C@H](C)CCCC(C)(C)O)CC[C@@H]23)C[C@@H](O)C[C@@H]1O`, the AC50 was 24.5 µM (active).
As for `C=CCNC1=C2C[C@@H](C)C[C@H](OC)[C@H](O)[C@@H](C)/C=C(\C)[C@H](OC(N)=O)[C@@H](OC)/C=C\C=C(/C)C(=O)NC(=CC1=O)C2=O`, the molecule was called inactive.
For `O[C@@H](CNC[C@H](O)[C@H]1CCc2cc(F)ccc2O1)[C@@H]1CCc2cc(F)ccc2O1`, the molecule was called inactive.
Take `O=C(O)c1ccc(Cl)c(Cl)c1`: the molecule was called inactive.
The same measure, in the same setting: for `Cc1ccc(S(=O)(=O)NC(=O)NN2CC3CCCC3C2)cc1` (stereo not given) the value was “inactive”; for `Cn1cnc2c(F)c(Nc3ccc(Br)cc3Cl)c(C(=O)NOCCO)cc21`, “inactive”; for `CC1=CC(C)(C)Nc2ccccc21`, “inactive”.
`COc1cccc2c1C(=O)c1c(O)c3c(c(O)c1C2=O)C[C@@](O)(C(=O)CO)C[C@@H]3O[C@H]1C[C@H](N)[C@H](O[C@@H]2CCCCO2)[C@H](C)O1`: the half-maximal activity concentration (AC50) is 7.5 µM (active).
Regarding `CC(C)COC(=O)COc1cc(Cl)c(Cl)cc1Cl`, the result was inactive.
For `CCCCNc1cc(C(=O)O)cc(S(N)(=O)=O)c1Oc1ccccc1`, the outcome was inactive.
The same measure, in the same setting: for `Oc1ccc(Cl)c2cccnc12` the value was “inactive”.
Consider `Cc1cc(-c2ccc(N=Nc3cc(S(=O)(=O)O)c4ccccc4c3N)c(C)c2)ccc1N=Nc1cc(S(=O)(=O)O)c2ccccc2c1N`, for which the molecule was called inactive.
Regarding `CC1(C)C[C@@H]1C(=O)N/C(=C\CCCCSC[C@H](N)C(=O)O)C(=O)O`, the call was inactive.
On the same count and under the same terms, under `O[C@@H]([C@H](O)[C@H](O)CBr)[C@H](O)CBr` stands “inactive”; under `Cc1cc(O)c(C(C)C)cc1Cl`, “inactive”.
With `Cc1cc(O)c2c(c1)O[C@@]1(C)CC[C@H]3C(C)(C)CCCC34CO[C@@H]2[C@H]41` (stereo not given in full), the AC50 is 34.3 µM (active).
With `CN1[C@@H]2CC[C@H]1CC(OC(=O)C(O)c1ccccc1)C2` (stereo not given in full), the molecule was classed as inactive.
